Only some compounds are listed: those with a hit (about 8% of all), similar ones and a draw of the others.
Marburg entry inh – inhibitors of Marburg virus binding or cell entry; Marburg virus pseudotyped entry inhibition, cell reporter; Potency, µM (series often up to 37.8 µM), inactives show at the highest dose activity change, negative = inhibition, usual class: inhibitors; hit rate 1.8% among 300,000; AID 540276; calls by dose curve; tested in HEK293 cells; also: potency is read from the fitted curve at half-maximal effect; % is scaled to controls: 0 for no effect and ±100 for the full control effect
HCMV inh – inhibitors of human cytomegalovirus; AID 1259415; HFF cells, HCMV-luciferase reporter, 72 h; stronger effect = lower value; activity change, negative = inhibition, % at 57.5 µM; hit rate 4.5% among 410,000; in the data active = activity change below about -60%; inconclusive = no clear call, values can overlap the other calls; inactive = above about -39%; also: % is scaled to controls: 0 for no effect and ±100 for the full control effect
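After 16 h attachment at 37C, HFF cells received test compound and HCMV-luciferase (1 PFU/cell); reporter luminescence read 72 h later, data normalized against buffer-only and known inhibitor Salinomycin.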
SARS PLpro yeast – blocks SARS-CoV papain-like protease in a yeast assay | S. cerevisiae expressing SARS-CoV PLpro, growth rescue | Potency, µM (top dose mostly 32.9 µM), for inactives: top-dose activity, positive = growth rescue, usual class: activators | hit rate 0.19% among 330,000; calls by dose curve; also: potency is read from the fitted curve at half-maximal effect; 0% is about no effect; nearly all actives have a fitted effect of over 55% in size
FMDV antiviral – blocks foot and mouth disease virus; FMDV antiviral cell-based qHTS; hit rate 1.2% among 410,000; Potency, µM (doses to about 57.9 µM), inactives show top-dose activity change, negative = inhibition, hits mostly inhibitors; calls by dose curve; tested in HEK293T cells; also: read-out not given here; potency is read from the fitted curve at half-maximal effect; % is scaled to controls: 0 for no effect and ±100 for the full control effect; nearly all actives have a fitted effect of over 45% in size
Lassa entry inh – inhibitors of Lassa virus binding or cell entry; Lassa virus pseudotype entry inhibition, cell reporter; Potency, µM (highest dose often 37.9 µM), for inactives: top-dose activity change, negative = inhibition, usual class: inhibitors; hit rate 1.2% among 300,000; AID 540256; calls by dose curve; tested in HEK293 cells; also: potency is read from the fitted curve at half-maximal effect; % is scaled to controls: 0 for no effect and ±100 for the full control effect; nearly all actives have a fitted effect of over 50% in size
HCV inhibitor – blocks hepatitis C virus; Huh7.5.1 HCVcc-Cre infection, luciferase reporter, 44 h; hit rate 3.4% among 340,000; Potency, µM (doses to about 41.8 µM), for inactives: at the highest dose activity change, negative = inhibition, most hits filed as inhibitors; active = well fitted inhibition curve with a large enough effect; inconclusive = small, poorly fitted or top-dose-only effect, or another doubt; inactive = no such curve, though single readings can be large or run the other way; also: potency is read from the fitted curve at half-maximal effect; % is scaled to controls: 0 for no effect and ±100 for the full control effect
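Infectious HCVcc-Cre (~0.5 moi) was added to cells just after compound, with cells seeded 4 h earlier at 1,000 per well. Luciferase activity after 44 h culture reported infection; substrate was incubated 15 min at room temperature before reading.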
* = called active by the depositor; ! = not active in a repeat; [ ] = dose if it differs, or a comment.

`Cc1ccc(CNC(=O)c2c(-c3ccccc3Cl)noc2C)o1` gave HCMV inh -4, FMDV antiviral -23% and Lassa entry inh -7%[46.1 µM].
`COc1ccc(Cl)cc1NC(=O)Cn1cnc2sc(C)c(S(=O)(=O)N3CCN(c4ccccc4OC)CC3)c2c1=O` gave Marburg entry inh 20%[46.1 µM], HCMV inh 15, FMDV antiviral -8% and Lassa entry inh 3%[46.1 µM].
O=C(Cc1ccccc1)N/N=C/c1ccc[nH]1 was read as HCMV inh inconclusive, SARS PLpro yeast 1%, FMDV antiviral -16% and HCV inhibitor 9%.
`CC1CN(C(=O)c2ccccc2OCc2ccc(Cl)cc2Cl)CC(C)O1` (stereo not drawn) gave HCMV inh inconclusive, SARS PLpro yeast -2%, FMDV antiviral -22% and HCV inhibitor 14µM*.
`COc1ccc(NS(=O)(=O)c2ccc(-c3coc(C)n3)cc2)cc1OC` gave HCMV inh -92*, SARS PLpro yeast 3%, FMDV antiviral -28% and HCV inhibitor inconclusive.
Screening O=C1/C(=C\c2ccccc2)C[C@@]2(O)[C@H]3Cc4ccc(O)c5c4[C@@]2(CCN3CC2CC2)[C@H]1O5 returned FMDV antiviral 10µM*.
`Clc1ccc(C2=NNC(=NCc3ccc4c(c3)OCO4)SC2)cc1` gave Marburg entry inh 13µM*, HCMV inh inconclusive, SARS PLpro yeast 20%, FMDV antiviral 8%, Lassa entry inh inconclusive and HCV inhibitor -4%.
COc1ccc(-c2ccc(SCc3cccnc3)nn2)cc1OC was read as HCMV inh -63*, SARS PLpro yeast -7%, FMDV antiviral -15% and HCV inhibitor inconclusive.
Screening C=CCn1c(C)cc(C(=O)COC(=O)/C=C/c2cccc(OC)c2)c1C returned HCMV inh inconclusive, SARS PLpro yeast 2%, FMDV antiviral -5% and HCV inhibitor 13µM*.
Cc1ccc2c(c1)N(CC(=O)NCCCc1ccccc1)C(=O)c1cccnc1O2 was read as HCMV inh -62*, SARS PLpro yeast 10%, FMDV antiviral inconclusive and HCV inhibitor -22%.
For CCc1nn2c(=O)c(S(=O)(=O)Nc3ccc(C(C)C)cc3)c(C)nc2s1 the results were Marburg entry inh 6%[46.1 µM], HCMV inh -64*!, SARS PLpro yeast 4%, FMDV antiviral -26%, Lassa entry inh 10%[46.1 µM] and HCV inhibitor -10%.
Cc1cccc(C(=O)N(Cc2nc3ccccc3c(=O)[nH]2)C2CCCCC2)c1 was read as Marburg entry inh -21%[46.1 µM], HCMV inh -79*, SARS PLpro yeast 0%, FMDV antiviral -18%, Lassa entry inh -27% and HCV inhibitor 0%.
For COc1cc(OC)c(OC)cc1/C=C/C(=O)c1ccc(NS(=O)(=O)c2ccc(C)cc2)cc1 the results were Marburg entry inh inconclusive, HCMV inh -78*, SARS PLpro yeast -13%, FMDV antiviral -13%, Lassa entry inh inconclusive and HCV inhibitor inconclusive.
`CCN1CCc2c(sc(NC(=O)Cc3ccccc3)c2C(N)=O)C1` gave HCMV inh inconclusive, SARS PLpro yeast -1%, FMDV antiviral inconclusive and HCV inhibitor -14%.
Cc1cccc(CNCCn2cc(C(=O)Nc3ccccc3)nn2)c1 was read as FMDV antiviral 10%.
For O=S(=O)(Nc1ccc(C(O)(C(F)(F)F)C(F)(F)F)cc1)c1ccc(Cl)c2nonc12 the results were FMDV antiviral 35µM*.
Screening Clc1cccc(CN2CCc3c([nH]c4ccccc34)C2)c1Cl returned HCMV inh -91*, SARS PLpro yeast -3%, FMDV antiviral inconclusive and HCV inhibitor inconclusive.
CN(c1ccc(F)cc1)S(=O)(=O)c1ccc(Cl)c(C(=O)Nc2ccncc2)c1 was read as Marburg entry inh -19%, HCMV inh -65*, SARS PLpro yeast -3%, FMDV antiviral 20µM*, Lassa entry inh 1% and HCV inhibitor inconclusive.
Screening Cc1ccn(CCC(=O)NC2CCCc3c2cnn3-c2cccc(C)c2C)n1 (stereo not drawn) returned HCMV inh inconclusive, SARS PLpro yeast 15%, FMDV antiviral -11% and HCV inhibitor -8%.
Cc1ccc(C(=O)Nc2cccc(-c3nc(CNC(=O)c4ccc5ccccc5n4)c(C)o3)c2)s1 was read as FMDV antiviral 25%.
Cc1sc2ncnc(Sc3ccccc3C(=O)Nc3ccc(C#N)cc3)c2c1C was read as Marburg entry inh inconclusive, HCMV inh inconclusive, SARS PLpro yeast -8%, FMDV antiviral 14%, Lassa entry inh inconclusive and HCV inhibitor 25µM*.
For Cc1ccc(N2CC(NC(=O)Cc3ccc(F)cc3)CC2=O)cc1C (stereo not drawn) the results were HCMV inh -39, FMDV antiviral -5% and Lassa entry inh 10%[46.1 µM].
`O=C1Nc2cc(C(=O)NCCCN3CCOCC3)ccc2S/C1=C/c1cccc(Cl)c1` gave HCMV inh -24, SARS PLpro yeast 2%, FMDV antiviral inconclusive and HCV inhibitor inconclusive.
Screening COc1ccc(CN2CCOc3ccc(C(O)c4cccnc4)cc3C2)c(F)c1 (stereo not drawn) returned FMDV antiviral -30%.
`CCn1c(SCC(=O)Nc2cc(C)on2)nc2c(c1=O)SC(C)C2` (stereo not drawn) gave Marburg entry inh 19%, HCMV inh 2, SARS PLpro yeast -4%, Lassa entry inh 9% and HCV inhibitor -14%.
Screening Fc1ccc(-c2noc3nc(Oc4ccccc4F)ccc23)cc1 returned HCMV inh 58.
COc1cccc(Cc2nc3ccccc3nc2SCC(=O)NCCc2ccccc2)c1 was read as HCMV inh -21, FMDV antiviral inconclusive and Lassa entry inh inconclusive.
CCc1ccc(NC(=O)C(CC)n2c(=O)c(-c3ccccc3NC(C)=O)nc3ccccc32)cc1 (stereo not drawn) was read as Marburg entry inh 3%[46.1 µM], HCMV inh -91*, FMDV antiviral inconclusive and Lassa entry inh 14%[46.1 µM].
COc1ccc(-n2nnnc2C2CCN(S(=O)(=O)c3cccc(C(F)(F)F)c3)CC2)cc1 was read as Marburg entry inh 11%[46.1 µM], HCMV inh -14, FMDV antiviral 1% and Lassa entry inh 2%[46.1 µM].

Compound activity (PubChem BioAssay)
